# In all, about 2,400 compounds went through this assay and about 750 (31%) were called active. The list shows a part of the results. Unmarked numbers belong to inactive results.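 How the source made its calls: active means median signal gain over dofetilide-blocked control wells reaching their mean plus 3 SD, so readout 1 at least 0; inactive means the rest.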
# Molecular target: Voltage-gated inwardly rectifying potassium channel KCNH2 (Homo sapiens) (UniProt Q12809)
# Assay: modulators restoring hERG flux under dofetilide – cell-based, thallium flux, duplicate retest, dofetilide IC70, confirmation (AID 1835)
# Conditions: hERG cell line, FluxOR thallium flux, dofetilide-blocked; at 10 µM; active compounds read high
# Voltage-gated inwardly rectifying potassium channel KCNH2 (Homo sapiens), sequence (Q12809 whole entry, looked up): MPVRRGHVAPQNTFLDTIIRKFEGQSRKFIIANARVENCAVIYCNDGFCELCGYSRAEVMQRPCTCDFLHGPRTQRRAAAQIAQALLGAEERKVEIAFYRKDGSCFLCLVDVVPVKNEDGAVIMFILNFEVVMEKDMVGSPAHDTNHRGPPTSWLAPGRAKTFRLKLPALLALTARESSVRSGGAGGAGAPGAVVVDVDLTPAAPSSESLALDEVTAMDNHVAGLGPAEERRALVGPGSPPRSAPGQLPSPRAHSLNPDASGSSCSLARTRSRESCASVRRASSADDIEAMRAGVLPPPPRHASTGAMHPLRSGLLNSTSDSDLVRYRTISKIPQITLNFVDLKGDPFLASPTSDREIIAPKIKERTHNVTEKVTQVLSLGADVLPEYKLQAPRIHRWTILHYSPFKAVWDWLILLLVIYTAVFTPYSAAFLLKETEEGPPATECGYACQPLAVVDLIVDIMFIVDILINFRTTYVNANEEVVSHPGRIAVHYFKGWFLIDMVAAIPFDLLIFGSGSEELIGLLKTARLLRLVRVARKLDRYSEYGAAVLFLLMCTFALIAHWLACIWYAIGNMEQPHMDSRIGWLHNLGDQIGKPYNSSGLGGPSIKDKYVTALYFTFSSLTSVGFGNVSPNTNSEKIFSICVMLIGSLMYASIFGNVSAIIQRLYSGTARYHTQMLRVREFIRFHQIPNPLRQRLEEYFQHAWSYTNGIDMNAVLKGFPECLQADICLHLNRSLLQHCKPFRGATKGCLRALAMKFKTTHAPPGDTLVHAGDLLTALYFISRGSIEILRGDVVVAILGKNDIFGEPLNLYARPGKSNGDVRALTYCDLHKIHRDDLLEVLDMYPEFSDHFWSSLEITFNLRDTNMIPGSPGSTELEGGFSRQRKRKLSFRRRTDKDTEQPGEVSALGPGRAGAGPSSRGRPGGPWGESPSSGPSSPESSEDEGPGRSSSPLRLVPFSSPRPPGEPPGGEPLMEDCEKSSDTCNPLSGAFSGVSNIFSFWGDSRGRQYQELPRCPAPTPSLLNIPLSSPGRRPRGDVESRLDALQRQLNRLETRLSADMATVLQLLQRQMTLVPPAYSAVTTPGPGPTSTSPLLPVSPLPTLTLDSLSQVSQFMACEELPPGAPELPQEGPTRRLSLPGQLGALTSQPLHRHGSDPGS
row,Compound,"activity increase over dofetilide control, less the hit threshold"
1,CCOC(=O)c1c(SCC(=O)Nc2nc(C)cs2)nc(=O)[nH]c1C,-16%
2,CC1=NNC(=O)C1CC(=O)N/N=C/C=C/c1ccccc1 (stereo unspecified),-18%
3,Cc1cc(=S)[nH]c2c(C)cccc12,5% (active)
4,COc1cccc(CCNS(=O)(=O)CCNC(=O)c2cccc(OC)c2)c1,-15%
5,COc1cc(Br)cc(C=Nc2cccc(C(F)(F)F)c2)c1O,-14%
6,CCCOc1ccc(CN(CCC#N)C(=S)NC(=O)c2ccccc2)cc1,9% (active)
7,O=C(CCc1ccccc1)Nc1nnc(-c2ccccn2)o1,-12%
8,Cc1ccc(Nc2cc(C)nn2-c2nc(C)cc(=O)[nH]2)cc1,40% (active)
9,O=C(CN1C(=O)c2cccc3cccc1c23)Nc1cccnc1,-17%
10,Cc1ccccc1NC1=C/C(=N\S(=O)(=O)c2ccc(C(=O)O)cc2)c2ccccc2C1=O,-6%
11,C/C(Nc1cccc(F)c1)=C(/C#N)C(N)=O,2% (active)
12,Cc1cc(F)ccc1NC(=O)C1CCN(C(=O)Nc2ccccc2)CC1,-17%
13,COC(=O)c1ccc(/C=C/c2ccc3cccc(OC)c3n2)cc1,-7%
14,COc1ccccc1C(=O)NNC(=O)C(=O)Nc1cccc(Cl)c1C,100% (active)
15,O=C(O)c1ccccc1NC(=O)C1CCN(S(=O)(=O)c2cccc3nsnc23)CC1,-3%
16,O=C(NC(=S)Nc1ncc(Br)cc1Br)c1ccccc1,11% (active)
17,O=C(OCC(=O)N1CCOCC1)c1ccc(Cl)cc1[N+](=O)[O-],-13%
18,Cc1ccc(NC(=S)NC(=O)c2ccc(Br)o2)c(C)c1,0%
19,COc1cccc(C=NCC(C)N=Cc2cccc(OC)c2O)c1O (stereo unspecified),7% (active)
20,Cc1ccc(C(=O)CC(=O)c2cccc(F)c2)c(O)c1,1% (active)
21,Cc1nnc2c(SC(C)C)nc3ccccc3n12,-19%
22,CCC(C)c1ccccc1NC(=O)C(C)NCCN(C)C (stereo unspecified),-13%
23,CC(=O)NC(CSC(CC(=O)c1ccco1)c1ccc(C)cc1)C(=O)O (stereo unspecified),-15%
24,CN(C(=O)c1ccc(Cl)c(S(=O)(=O)N2CCOCC2)c1)c1ccccc1C(=O)O,7% (active)

row,Compound,"activity increase over dofetilide control, less the hit threshold"
1,CCC1(c2ccccc2)NC(=S)N(c2ccc(C)cc2)N1 (stereo unspecified),113% (active)
2,O=C(NC(=S)NCCC1=CCCCC1)c1ccc(Br)o1,27% (active)
3,O=C(CNC(=O)c1ccccc1)NCc1ccc(Cl)cc1,-8%
4,Cn1ncc2c(O/N=C(\N)c3ccc(C(F)(F)F)cc3)ncnc21,-15%
5,CC1c2nc3ccccc3n2C(CC(=O)NCCCN2CCOCC2)C(=O)N1Cc1ccccc1 (stereo unspecified),-8%
6,O=C(NC(=S)Nc1ccc(N2CCCCC2)c(Cl)c1)c1cccs1,23% (active)
7,S=C(Nc1ccccc1)Nc1nc2ccccc2n1CCOc1ccccc1,-9%
8,Cc1ccc(C(=O)Nc2nc(=O)n(C)s2)cc1,-1%
9,COC(=O)c1ccc(NC(=O)COC(=O)C2CC(=O)N(Cc3ccccc3)C2)cc1 (stereo unspecified),-29%
10,O=C(O)Cc1cc(I)c(Oc2ccc(O)c(I)c2)c(I)c1,18% (active)
11,Cc1nc2ccccc2n1-c1ccccc1,3% (active)
12,Nn1c(SCC(=O)Nc2ccc(OC(F)F)cc2)nnc1-c1ccco1,-12%
13,COc1ccc(COC(=O)C2CCN(S(=O)(=O)c3cccs3)CC2)cc1,-27%
14,Cc1cccc(/C=C/C(=O)c2cc(Br)ccc(=O)c2O)c1,-14%
15,COc1ccccc1C(=O)NNC(=O)C(=O)NC1CCCCC1,49% (active)
16,COc1ccc(/C=N/NC(=O)c2ccncc2)cc1CN1CCCc2ccccc21,3% (active)
17,O=C(NC(=S)NCCc1ccc(Cl)cc1)c1ccco1,-7%
18,Cc1nonc1OCCNc1ccc([N+](=O)[O-])cc1,-2%
19,CCOC(=O)N1CCC(N2C(=O)c3ccccc3C2Nc2cccnc2)CC1 (stereo unspecified),11% (active)
20,COc1ccc(CNC(=O)C2CCCN2)cc1OC (stereo unspecified),-14%
21,Oc1c(Br)cc(Br)cc1CNc1cccc2cccnc12,-19%
22,COc1ccc2ncc(OC(C)=O)cc2c1,-14%
23,C/C=C(\C)CN1CCN(c2cccc(C)c2C)CC1,-24%
24,Cc1cccc(NC(=O)CCNC(=O)c2ccco2)c1C,-13%

row,Compound,"activity increase over dofetilide control, less the hit threshold"
1,C=C(C)Cc1c(C)nc(-c2ccccc2)[nH]c1=O,-19%
2,Cc1cccc(-n2cc(-c3ccccc3)[nH]c2=S)c1,-6%
3,CSc1nc2c(c(=O)[nH]1)C(c1ccc(F)cc1)CC(=O)N2 (stereo unspecified),18% (active)
4,Cn1c(O)c(N=NC(=S)Nc2ccccc2F)c2cc(S(=O)(=O)N3CCOCC3)ccc21,-22%
5,O=C(O)CCSc1ncnc2sc(-c3ccccc3)cc12,9% (active)
6,Cc1onc(-c2ccccc2Cl)c1C(=O)NC(=S)Nc1ccc(C(C)C)cc1,-20%
7,O=C(CCC1CCCC1)NNC(=O)c1cccc(Cl)c1,-7%
8,Cn1c(=O)c2sccc2n(Cc2cccc(Br)c2)c1=O,-11%
9,c1ccc(-c2csc(Nc3ccc4c(c3)OCCO4)n2)cc1,-17%
10,COCCn1cnc2c1c(=O)n(CC#N)c(=O)n2Cc1ccccc1,-14%
11,Cc1ccc2c(Cl)cc(Cl)c(OCC(=O)NC3CCS(=O)(=O)C3)c2n1 (stereo unspecified),-15%
12,O=[N+]([O-])c1ccc(Nc2ccc(Cl)cc2)nc1,-17%
13,O=Cc1cc(-c2ccccc2)[nH]c1-c1ccccc1,-19%
14,Cc1ccc(C(=O)NC(=S)N(C)Cc2ccccc2)cc1,-3%
15,COc1ccc(OC(=O)Cc2cccc3ccccc23)cc1,-13%
16,CCCOc1ccc(C(=O)NNC(=S)NC(=O)c2ccccc2)cc1,-36%
17,CCCN1C(=O)/C(=C/c2ccc3c(c2)OCO3)NC1=S,-13%
18,COc1ccc(C(=O)Nc2ccccc2C(=O)O)cc1Cl,5% (active)
19,CC(C)C(=O)Nc1cccc(C(=O)Nc2ccccc2C(=O)O)c1,-7%
20,O=C(COc1ccc(Cl)cc1Cl)Nc1cccnc1,-2%
21,Cc1ccc(NC(=O)CSc2nnc(C3CC3)n2CC2CCCO2)c(C)c1 (stereo unspecified),-14%
22,O=c1[nH]c(SCc2cccc(Cl)c2)nc2ccccc12,-14%
23,COc1cccc2sc(Nc3nnc(-c4ccc(F)cc4)o3)nc12,83% (active)
